Assay outcomes from PubChem.
KDM5B inh – blocks human KDM5B histone demethylase activity; hit rate 2.6% among 220,000; KDM5B demethylase, FDH-coupled NADH fluorescence (FDH is formaldehyde dehydrogenase); Potency, µM (series often up to 57.7 µM), most hits filed as inhibitors; Q9UGL1; AID 1347165; active means well fitted inhibition curve with a large enough effect; further: 0% is about no effect; nearly all actives have a fitted effect of over 70% in size
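qHTS format, multiple compound concentrations. Buffer 50 mM HEPES pH 7.5/0.01% Tween-20; 200 nM KDM5BΔAP final; 10 min compound preincubation; substrate-mix levels 12.5 µM peptide, 25 µM α-KG, 0.25 mM NAD⁺; 30 min RT; ΔRFU.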
Active calls of the source: *. Many of the other results were omitted from the sample, so hits are more common in it than they were. Potency means the concentration at half of the fitted maximal effect.

How did CCCCCn1nc(C(=O)OCC(=O)Nc2ccc3c(c2)OCO3)c2ccccc2c1=O do in these assays?
KDM5B inh: inactive

What do the screens show for `COc1ccc(C(=O)NCCC2CCN(C(=O)Nc3cc(F)cc(F)c3)CC2)cc1`?
KDM5B inh: inactive

How did Cc1ccc(C2CCN(C(=O)Nc3ccc(F)cc3)C2)cc1 (centres undefined) do in these assays?
KDM5B inh: inactive

Results for CCCCS(=O)(=O)N1CCc2n[nH]c(=O)n2CC1 ?
KDM5B inh: 20µM*

What do the screens show for `CCCc1ccc(S(=O)(=O)NC2CCN(c3ccc(=O)n(CC4CC4)n3)CC2)cc1`?
KDM5B inh: 28µM*

Results for COCCN1C(=O)c2cccn2CC1CNC(=O)NCc1ccccc1 (centres undefined) ?
KDM5B inh: inactive

Results for Fc1ccc(/C=N/Nc2ccccc2)cc1F ?
KDM5B inh: inactive

What do the screens show for `CC(NC(=O)C(C)(C)C)C(=O)N1CCN(c2ccccn2)CC1` (centres undefined)?
KDM5B inh: 28µM*

What do the screens show for `CN1Cc2nc(OCc3ccc(F)cc3)ccc2OCC1=O`?
KDM5B inh: inactive

Results for Cc1ccc(CNC(=O)c2ccc3oc(=O)n(Cc4ccccc4)c3c2)cc1 ?
KDM5B inh: inactive

Results for CC(=O)N/N=C(\C)c1ccccc1 ?
KDM5B inh: inactive

Results for COc1ccc(C(=O)NCC2Cn3cccc3C(=O)N2Cc2ccccc2)cc1OC (centres undefined) ?
KDM5B inh: inactive

Results for Cc1ccc(NC(=O)CCC2CCCCC2)c(NC(=O)c2ccco2)c1 ?
KDM5B inh: inactive

How did Cc1cccnc1NC(=O)c1cc(-c2cccnc2)nc2ccccc12 do in these assays?
KDM5B inh: inactive

Results for O=S(=O)(c1cccnc1)N1CCc2onc(-c3cccc4ccccc34)c2C1 ?
KDM5B inh: 32µM*

What do the screens show for `CCN(CC)c1nc2ccccc2nc1C(=O)Nc1ccccc1F`?
KDM5B inh: inactive

Results for COCC(=O)N[C@H]1C[C@H]2C(=O)Nc3ccc(-c4cccs4)cc3C(=O)N2C1 ?
KDM5B inh: 35µM*

What do the screens show for `Cc1cc(=O)n(CC(=O)Nc2ccccc2C)c(N2CCc3ccccc3C2)n1`?
KDM5B inh: inactive

What do the screens show for `c1ccc(Cn2ccnc2C2CCN(c3ncnc4ccsc34)CC2)nc1`?
KDM5B inh: inactive

How did O=C(Nc1ccc(OCc2ccccc2)cc1)C1CCN(S(=O)(=O)Cc2cccc(Cl)c2)CC1 do in these assays?
KDM5B inh: inactive

What do the screens show for `O=C(Nc1ccc(-c2ccc(Cl)cc2)cc1)c1ccncc1`?
KDM5B inh: inactive

What do the screens show for `CCOc1ccc(-c2nc(CN3CCN(C(=O)Nc4cccc(OC)c4)CC3)c(C)o2)cc1`?
KDM5B inh: inactive

What do the screens show for `COC(=O)c1cccc(C(=O)NCc2cccc(OC)c2)c1`?
KDM5B inh: inactive

Results for O=S(=O)(c1ccccc1)c1nnn2c1nc(NC1CC1)c1ccccc12 ?
KDM5B inh: inactive

What do the screens show for `Cc1cccc(Cn2c(N3CCN(Cc4c(F)cccc4Cl)CC3)nc3c2c(=O)[nH]c(=O)n3C)c1`?
KDM5B inh: inactive

Results for Cc1ccc(S(=O)(=O)NC[C@H]2O[C@@H](CC(=O)N3CCN(c4ccccc4)CC3)[C@H](O)[C@@H]2O)cc1 ?
KDM5B inh: inactive

Results for Cc1cccc(CNC(C)CN2CCCCC2)c1 (centres undefined) ?
KDM5B inh: inactive

What do the screens show for `COc1ccc(-c2ccnc3nc(Cc4ccc(F)cc4)nn23)cc1OC`?
KDM5B inh: 28µM*

Results for COc1ncccc1Nc1cnc2ccc(N(C)Cc3ccc(F)cc3)nn12 ?
KDM5B inh: 32µM*

What do the screens show for `Cc1ccc(-c2noc(-c3nc(Cc4ccccc4)no3)n2)cc1`?
KDM5B inh: inactive

What do the screens show for `Cc1cc(C(=O)N(Cc2ccco2)C2CC2)sc1C`?
KDM5B inh: inactive

How did Cn1c(=O)[nH]c(=O)c2c1nc(CN1CCN(Cc3ccccc3)CC1)n2CCCO do in these assays?
KDM5B inh: inactive

How did COc1ccccc1NC(=O)CSc1nc2ccccc2c(=O)n1CCn1cc(Cl)cn1 do in these assays?
KDM5B inh: inactive

What do the screens show for `COc1ccc(-n2cc(CN3CCCC(O)C3)c(-c3cccc(F)c3)n2)cc1` (centres undefined)?
KDM5B inh: 22µM*

Results for Fc1ccc(CSc2nnc(-c3c[nH]c4ccccc34)n2C2CC2)c(Cl)c1 ?
KDM5B inh: inactive

What do the screens show for `CN1CCCCC1CCNC(=O)c1ccc(N2CCOCC2)nc1` (centres undefined)?
KDM5B inh: inactive

Results for Cc1ccc(C(=O)/C(=C\c2ccc(Cl)c(Cl)c2)c2nc3ccccc3o2)cc1 ?
KDM5B inh: inactive

How did O=C(O)c1ccc(CNC2C3CC4CC(C3)CC2C4)cc1 (centres undefined) do in these assays?
KDM5B inh: inactive

How did O=C(NCCc1noc(C2CC2)n1)C1(c2ccccc2)CC1 do in these assays?
KDM5B inh: inactive

How did COc1ccc2c(C)c(CCC(=O)NCc3ccc4c(c3)OCO4)c(=O)oc2c1 do in these assays?
KDM5B inh: inactive

What do the screens show for `O=C(C1CCCCC1)N1CC[C@](O)(c2ccccc2)[C@H](N2CCCC2)C1`?
KDM5B inh: 8.9µM*

What do the screens show for `Cc1oc(-c2ccccc2)nc1CC(=O)NC(C)c1ccco1` (centres undefined)?
KDM5B inh: inactive

What do the screens show for `O=C(c1ccccc1F)N1CCC2(C1)C(=O)N(CCc1ccccc1)c1ccccc12` (centres undefined)?
KDM5B inh: inactive

Results for CSCCCN1CCC2(CC1)CCN(Cc1ccsc1)CC2CO (centres undefined) ?
KDM5B inh: inactive

What do the screens show for `O=C(NCc1ccc(F)cc1)c1cc(-c2ccc(Cl)cc2Cl)c2cccn2n1`?
KDM5B inh: inactive

What do the screens show for `CCOc1ccccc1NC(=O)[C@H]1CCC[C@H]1NC(=O)c1ccc(OC)cc1`?
KDM5B inh: inactive

How did O=C(NCC1CN(C(=O)Cc2cccc(OC(F)(F)F)c2)CC12CN(c1ccccc1)C2)Nc1ccccc1 (centres undefined) do in these assays?
KDM5B inh: inactive

How did Cc1nc(CC2CCN(c3nccc(-c4cccnc4)n3)CC2)no1 do in these assays?
KDM5B inh: 22µM*

Results for COc1ccc(C(=O)NC2CCCN(c3nc4ncccc4o3)C2)cc1 (centres undefined) ?
KDM5B inh: inactive

How did O=C([C@H]1C[C@H](Oc2cccnc2)CN1C(=O)NC1CCCC1)N1CCOCC1 do in these assays?
KDM5B inh: inactive

What do the screens show for `CCCSc1nc2c(c(=O)n(C)c(=O)n2C)n1C/C=C/c1ccccc1`?
KDM5B inh: inactive

How did O=C1NCc2ccccc2CC12CCCCN2Cc1cc2ccccc2o1 (centres undefined) do in these assays?
KDM5B inh: inactive

How did O=C(CCc1ncc(-c2ccc(Cl)cc2)o1)N1CCCC(O)C1 (centres undefined) do in these assays?
KDM5B inh: inactive

Results for O=C(Nc1c(-c2ccccc2)nc2ccccn12)c1cccc(F)c1 ?
KDM5B inh: inactive

What do the screens show for `O=C1COc2ccc(-c3ccccc3)nc2CN1Cc1ccc(F)cc1`?
KDM5B inh: inactive

How did Cc1ccc2nc(-c3ccccc3Cl)cc(C(=O)NC3CC3)c2c1 do in these assays?
KDM5B inh: inactive

How did CNCCN1C(=O)CC[C@H]2CN(C(=O)c3ccnc(NC)c3)CC[C@H]21 do in these assays?
KDM5B inh: 25µM*

Results for O=C(CCc1nnn2c1CN(C(=O)COc1ccc(F)cc1)CC2)N1CCCC1 ?
KDM5B inh: inactive
